Our source for the AC50 and outcome values is PubChem BioAssay (EPA / NIEHS).

Active and inactive are the calls of the source. Rule for the calls: active = hit-call score of the fitted dose curve at least 0.9, where 1 is the maximum; inactive = score below 0.9.

Experiment [1] is described as follows: APR_HepG2_CellLoss_72hr: Apredica 72-hour HepG2 Assay for Cell Loss (AID 2282915). As to conditions: high-content imaging. In a few lines:
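HepG2 cells exposed 72 h to compound at 0.39–200 uM (10 concentrations, duplicate) in 0.5% DMSO. Fixed with 3.7% formaldehyde and Hoechst 33342-stained. Imaged at 20x; nuclear count gives cell number, fitted bidirectionally versus DMSO.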

Experiment [2] in a line: APR_HepG2_P-H2AX_72hr: Apredica 72-hour HepG2 Assay for H2AX Phosphorylation (AID 2282916).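 Note: phospho-histone H2A.x immunostain intensity per cell marking DNA damage.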 The note with it: imaging, actives raise or lower the signal. A digest of the protocol:
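Phospho-H2A.x imaging endpoint in HepG2 after 72 hr compound exposure (0.39–200 uM, duplicate wells). Activity derived by bidirectional curve fitting with DMSO as baseline.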

The nature of experiment [3]: APR_HepG2_MitoMembPot_72hr: Apredica 72-hour HepG2 Assay for Mitochondrial Membrane Potential (AID 2282917). The note with it: imaging, actives raise or lower the signal. In a few lines:
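HepG2 cells dosed 72 hr with compound at 0.39–200 uM in duplicate, 0.5% v/v DMSO final. Mitochondria stained with 250 nM MitoTracker Red CMXRos for 30 min before formaldehyde fixation, imaged by high-content fluorescence; bidirectional fit versus DMSO.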

Experiment [4] is described as follows: APR_HepG2_MitoticArrest_72hr: Apredica 72-hour HepG2 Assay for Mitotic Arrest (AID 2282918). The note with it: high-content imaging, actives raise or lower the signal. In a few lines:
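HepG2 cells treated 72 h at 0.39–200 uM, 0.5% DMSO final; formaldehyde-fixed, stained with Hoechst 33342 and phospho-histone H3 antibody, imaged by high-content fluorescence; bidirectional fit versus DMSO.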

Experiment [5] is described as follows: APR_HepG2_MicrotubuleCSK_72hr: Apredica 72-hour HepG2 Assay for Microtubule CSK Stabilty (AID 2282919). The note with it: HepG2 microtubule cytoskeleton, high-content imaging, actives raise or lower the signal. A digest of the protocol: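 HepG2, 72 hr cmpd exposure, 0.39–200 uM (10 pts, duplicate), 0.5% DMSO. 3.7% formaldehyde fix, 0.5% Triton perm, anti-alpha-tubulin/Cy5 plus Hoechst. HCS fluorescence intensity; bidirectional fit vs DMSO baseline; taxol as positive control.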

Experiment [6] is described as follows: APR_HepG2_P-H2AX_24hr: Apredica 24-hour HepG2 Assay for H2AX Phosphorylation (AID 2282920). As to conditions: high-content imaging, actives raise or lower the signal. In a few lines:
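HepG2 cells dosed 24 h at 0.39–200 uM (10 points, duplicate, 0.5% DMSO final). Formaldehyde-fixed and permeabilized, then immunostained for phospho-H2A.x with Hoechst. Fluorescence quantified by high-content imaging, fitted bidirectionally versus DMSO.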

Experiment [7] in a line: APR_HepG2_StressKinase_72hr: Apredica 72-hour HepG2 Assay for Stress Kinase (AID 2282921). The note with it: HepG2 stress kinase (phospho-c-Jun) imaging, actives raise or lower the signal. In a few lines: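 Stress kinase signal reflects nuclear phospho-c-Jun staining in fixed, permeabilized cells exposed 72 h to compound at 0.39–200 uM; DMSO-normalized, fitted for increases or decreases.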

Experiment [8] can be described thus: APR_HepG2_StressKinase_24hr: Apredica 24-hour HepG2 Assay for Stress Kinase (AID 2282922). As to conditions: HepG2 stress kinase (phospho-c-Jun) imaging, actives raise or lower the signal. In a few lines: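 Read-out: phospho-c-Jun immunofluorescence (Cy3 secondary) quantified by high-content imaging at 20x, nuclei defined by Hoechst 33342. Human HepG2 liver cells dosed 24 hr, 0.39–200 uM, DMSO 0.5% v/v; gain or loss of signal fitted relative to DMSO.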

Experiment [9] can be described thus: APR_HepG2_p53Act_72hr: Apredica 72-hour HepG2 Assay for p53 Activation (AID 2282923).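 Note: average cellular p53 protein immunofluorescence intensity in HepG2 cells.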 The note with it: high-content imaging, actives raise or lower the signal. In a few lines:
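Fixed-cell p53 staining (sheep primary, Cy5 secondary) measured by fluorescence imaging following 72 hr treatment at 0.39–200 uM in 0.5% DMSO; DMSO served as negative control and baseline.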

Experiment [10] can be described thus: APR_HepG2_MitoMass_72hr: Apredica 72-hour HepG2 Assay for Mitochondrial Mass (AID 2282924).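 Note: MitoTracker Red CMXRos stain intensity per cell imaged as mitochondrial mass.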 As to conditions: high-content imaging, actives raise or lower the signal. A digest of the protocol: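 Read-out: MitoTracker Red fluorescence intensity from automated imaging (20x, six fields per well) in human HepG2 liver cells. Dosing ran 72 hr, 0.39–200 uM, 0.5% DMSO; bidirectional curve fitting versus DMSO baseline.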

For `COc1cccc2c1C(=O)c1c(O)c3c(c(O)c1C2=O)C[C@@](O)(C(=O)CO)C[C@@H]3O[C@H]1C[C@H](N)[C@H](O)[C@H](C)O1`, the AC50 (commonly the concentration at which the activity in the assay is half-maximal) in experiment [1] is 0.0653 µM (active); in [2], 1.48 µM (active); in [4], 1.37 µM (active); in [5], 0.7 µM (active); in [6], 3.17 µM (active); in experiment [7] it was 17.6 µM (active). In addition, the half-maximal activity concentration (AC50) is 8.8 µM (active) in experiment [8] and 0.177 µM (active) in experiment [9]. Further, the molecule was classed as inactive in experiment [3].

For `CCc1c(C(=O)NN2CCCCC2)nn(-c2ccc(Cl)cc2Cl)c1-c1ccc(Br)cc1`, the AC50 is 27.2 µM (active) in experiment [1]; 113 µM (active) in [3]; 27.7 µM (active) in experiment [4]; 30 µM (active) in experiment [5]; 70.4 µM (active) in experiment [6]; 32.8 µM (active) in experiment [7]. Besides, the molecule was called inactive in experiment [2], in experiment [8] and in experiment [9].

As to `CN1CCN(Cc2cc(-c3ccc4[nH]c(=O)oc4c3)co2)[C@@H](c2ccc(F)cc2)C1`, the AC50 in [1] is 51.9 µM (active); in [2], 41.5 µM (active); in experiment [3] it was 66.8 µM (active); in experiment [4], 27 µM (active); in experiment [5], 73.2 µM (active); in [6], 62 µM (active). The values for the AC50 in [7] and in [9] were 41.2 µM (active) and 54.8 µM (active), respectively. The call in experiment [8] was inactive.

In the case of `CCCCN(CCCC)CCCC`, the outcome in [1], in experiment [2], in [3], in [4], in experiment [5] and in experiment [6] was inactive. Further, the call in [7], in experiment [8] and in experiment [9] was inactive.

As for `Cc1cccc(C)c1O`, the outcome in experiment [1], in experiment [2], in experiment [3], in [4], in experiment [5] and in [6] was inactive. Also, the call in experiment [7], in experiment [8] and in experiment [9] was inactive.

On to `C=CCc1ccc(O)c(OC)c1`, for which the call in experiment [1], in experiment [2], in [4], in [5], in [6] and in experiment [7] was inactive. The molecule was classed as inactive in experiment [8] and in experiment [9]. In addition, the AC50 in [3] was 68.6 µM (active).

With `CNCc1cc(F)ccc1Oc1ccc(Cl)c(Cl)c1`, the half-maximal activity concentration (AC50) in experiment [1] is 56.9 µM (active); in experiment [2] it was 59.5 µM (active); in [4] it was 32.6 µM (active); in [6], 74.4 µM (active); in [9], 63 µM (active). The outcome in experiment [3], in experiment [5], in experiment [7] and in [8] was inactive.

For `FC(F)(F)C(F)(F)C(F)(F)C(F)(F)C(F)(F)C(F)(F)CCI`, the molecule was classed as inactive in experiment [1], in experiment [2], in experiment [3], in [4], in [5] and in experiment [6]. For the same molecule, the outcome in experiment [7], in [8] and in experiment [9] was inactive.

As to `OC[C@@H](O)[C@@H](O)[C@H](O)[C@H](O)CO`, the call in experiment [1], in experiment [2], in [3], in [4], in [5] and in experiment [6] was inactive. Also, the call in [7], in [8], in experiment [9] and in [10] was inactive.

Regarding `COc1ccc(C)cc1N`, the call in experiment [1], in experiment [2], in [3], in [4], in experiment [5] and in experiment [6] was inactive. Further, the result in experiment [7], in [8], in [9] and in experiment [10] was inactive.

For `O=C(N[C@@H](Cc1ccccc1)[C@@H](O)C(=O)N1C[C@@H](O)[C@@H](O)C1)c1cc2cc(Cl)ccc2[nH]1`, the AC50 was 104 µM (active) in [1]; 107 µM (active) in experiment [2]; 97.2 µM (active) in experiment [3]; 108 µM (active) in [4]; 104 µM (active) in experiment [9]. Further, the outcome in experiment [5], in experiment [6], in [7], in experiment [8] and in [10] was inactive.

On to `NCC1(Cc2noc(=O)[nH]2)CCCCC1`, for which the result in experiment [1], in [2], in [3], in [4], in experiment [5] and in [6] was inactive. For the same molecule, the molecule was called inactive in experiment [7], in [8] and in [9].

`CN1CCCC1=O`: the molecule was classed as inactive in [1], in [2], in experiment [3], in experiment [4], in [5] and in experiment [6]. Further, the call in [7], in [8], in experiment [9] and in [10] was inactive.

Take `CCCCCC(=O)O`: the outcome in experiment [1], in experiment [2], in experiment [3], in experiment [4], in experiment [5] and in experiment [6] was inactive. Besides, the result in experiment [7], in experiment [8], in experiment [9] and in experiment [10] was inactive.

Consider `Oc1ccc2c(c1)OC[C@@H](N1CCC(O)(c3ccc(F)cc3)CC1)[C@H]2O`, for which the molecule was classed as inactive in experiment [1], in [2], in experiment [3], in [4], in [5] and in experiment [6]. For the same molecule, the molecule was classed as inactive in [7], in experiment [8], in experiment [9] and in experiment [10].

For `CCCCCCCCCCC`, the molecule was classed as inactive in experiment [1], in [2], in experiment [3], in experiment [4], in experiment [5] and in [6]. For the same molecule, the result in experiment [7], in experiment [8] and in experiment [9] was inactive.

Consider `Cc1cc(=O)[nH]c(=S)[nH]1`, for which the molecule was classed as inactive in experiment [1], in experiment [2], in experiment [3], in [4], in experiment [5] and in [6]. The molecule was classed as inactive in [7], in [8], in [9] and in [10].

As for `Nc1ccc(S(=O)(=O)c2ccc(N)cc2)cc1`, the outcome in experiment [1], in experiment [2], in experiment [3], in experiment [4], in [5] and in experiment [6] was inactive. Moreover, the outcome in [7], in [8], in [9] and in experiment [10] was inactive.

As to `Cc1cc(NC(=O)C(=O)O)cc(C)c1Oc1ccc(O)c2c1CCC2`, the result in experiment [1], in [2], in [3], in experiment [4], in [5] and in experiment [6] was inactive. Also, the result in experiment [7], in experiment [8], in experiment [9] and in [10] was inactive.

Turning to `COc1cc(S(=O)(=O)O)c(C)cc1N=Nc1c(O)ccc2cc(S(=O)(=O)O)ccc12`, the call in experiment [1], in experiment [2], in experiment [3], in experiment [4], in experiment [5] and in experiment [6] was inactive. The molecule was called inactive in [7], in experiment [8], in [9] and in experiment [10].

On to `Cc1cccc([N+](=O)[O-])c1C`, for which the outcome in [1], in experiment [2], in experiment [3], in [4], in experiment [5] and in [6] was inactive. Moreover, the result in experiment [7], in experiment [8], in experiment [9] and in experiment [10] was inactive.

As for `NCCO`, the molecule was called inactive in experiment [1], in experiment [2], in [3], in experiment [4], in experiment [5] and in [6]. Moreover, the call in experiment [7], in experiment [8], in experiment [9] and in experiment [10] was inactive.
